Potency data for 22 compounds are collected here from PubChem BioAssay (NCATS).

Records with an inconclusive call do not appear. Where a call stands in place of a potency, no number is given. Calls of active or inactive are those of the source. Calls follow the shape of the dose curve; as a rule, active = well fitted cell-killing curve with a large enough effect; inconclusive = small, poorly fitted or top-dose-only effect; inactive = flat fitted curve, though single readings scatter.
Potency is read from the fitted curve at half-maximal effect.

This assay in a line: Cell Viability - LYMP2-012 (AID 982).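 Also: cellular ATP by luciferase luminescence where a drop means cytotoxicity; cells exposed to compound for one day before reading; nearly all actives have a fitted effect of over 55% in size.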 The settings on record: LYMP2-012 lymphoblastoid cell viability qHTS; series mostly up to 92.2 µM. The text has this: NIH Chemical Genomics Center [NCGC]
NIH Molecular Libraries Screening Centers Network [MLSCN]
National Institutes of Environmental Health Sciences [NIEHS]
National Toxicology Program [NTP]
We have developed a 1536-well cell-based assay for quantitative high throughput screening (qHTS) against a number of cell lines to determine in vitro cytotoxicity of small molecules. This particular assay uses a human lymphoblastoid cell line (LYMP2-012) purchased from Coriell Institute for Medical Research.
NCGC Assay Protocol Summary:
The CellTiter-Glo luminescent cell viability assay (Promega) is a homogeneous method to measure the number of viable cells in culture. The end point readout of this assay is based on quantitation of intracellular ATP, an indicator of metabolic activity, using the luciferase reaction. Luciferase catalyzes the oxidation of beetle Luciferin to oxyluciferin and light in the presence of ATP. The luminescent signal is proportional to amount of ATP present.
Using the CellTiter-Glo luminescent cell viability assay, the amount of cellular ATP was measured in the lymphoblastoid cell line with complete culture medium following compound treatment for 24 hours. The assay was performed in opaque white Kalypsys 1536-well plates. In the screen, tetraoctylammonium bromide was used as positive control. Library compounds were measured for their ability to cause acute toxicity in the cell line, as reflected by a decrease in intracellular ATP levels, in a concentration-dependent manner. […] AC50 values were determined from concentration-response data modeled with the standard Hill equation.
qHTS protocol for CellTiter Glo lymphoblastoid cellular assay
[Step] [Parameter] [Value] [Description]
1. Reagent; 5 uL; 2500 lymphoblastoid cells/well
2. Time; 5 hr; 37 C incubation
4. Controls; 23 nL; Tetraoctylammonium bromide 6.4pM to 92 uM
5. Time; 24 hr; 37 C incubation
6. Reagent; 5 uL; CellTiter Glo reagent
7. Time; 30 min; Room Temperature
8. Detection; Luminescence; Viewlux plate reader
Keywords: cell viability, cytotoxicity, lymphoblastoid cell line, luminescence, NTPHTS, NTPHTS_NCGC, NIEHS, DSSTox, MLSMR, MLSCN, NIH Roadmap, qHTS, NCGC
In general terms: qHTS replaces the single test concentration by a dilution series.
`CN1[C@H]2CC(OC(=O)[C@H](CO)c3ccccc3)C[C@H]1[C@H]1O[C@H]12` (some centres not stated): the Potency result is “inactive”.

`Oc1ccc2cc(SSc3ccc4cc(O)ccc4c3)ccc2c1`: the Potency is 50.1 µM (active).

Regarding `O=Cc1ccc(Cl)c(Cl)c1`, the Potency result was “inactive”.

`Cc1cc(O)c(C(C)(C)C)cc1Sc1cc(C(C)(C)C)c(O)cc1C`: the Potency is 39.8 µM (active).

Take `O=C=Nc1ccc(Cc2ccc(N=C=O)cc2)cc1`: the Potency entry was “inactive”.

Take `c1ccc2c(c1)ccc1cc3c(ccc4ccccc43)cc12`: the Potency entry was “inactive”.

For the compound `CCCCCC/C(C=O)=C\c1ccccc1`, the Potency result is “inactive”.

`C=CC(=O)OCCOCCOC(=O)C=C`: the Potency is 12.6 µM (active).

As to `c1ccc2c(c1)-c1cccc3c1c-2cc1ccccc13`, the Potency result is “inactive”.

Regarding `Cc1cc(Nc2ccc(O)cc2)ccc1N`, the Potency is 39.8 µM (active).

Take `Cc1cccc(O)c1C`: the Potency entry was “inactive”.

As for `C=C(C)c1ccccc1`, the Potency entry was “inactive”.

`O=C(/C=C/c1ccc(O)c(O)c1)OC1C[C@](O)(C(=O)O)C[C@@H](O)[C@H]1O` (some centres not stated): the Potency entry is “inactive”.

`O=[N+]([O-])c1cc([N+](=O)[O-])c2ccc(S(=O)(=O)O)cc2c1O`: the Potency result is “inactive”.

Take `O=C1OC(O)C(C(Cl)Cl)=C1Cl` (configuration not stated): the Potency is 20 µM (active).

With `O=C(OCC(COC(=O)c1ccccc1)(COC(=O)c1ccccc1)COC(=O)c1ccccc1)c1ccccc1`, the Potency entry was “inactive”.

As for `CNc1ccc(O)cc1`, the Potency is 3.98 µM (active).

In the case of `Nc1ccc2cc3ccccc3cc2c1`, the Potency result is “inactive”.

As for `CN(C)c1ccc(C2(c3ccc(N(C)C)cc3)OC(=O)c3cc(N(C)C)ccc32)cc1`, the Potency entry is “inactive”.

For the compound `CCC(C)Nc1ccc(NC(C)CC)cc1` (configuration not stated), the Potency was 3.98 µM (active).

For the compound `CC(=O)Nc1ccc(C(=O)CCl)cc1`, the Potency was 5.01 µM (active).

For `CCCCCCCC[N+](CCCCCCCC)(CCCCCCCC)CCCCCCCC`, the Potency was 3.98 µM (active).
